# JMJD2A Tudor inh: qHTS Assay for Inhibitors of JMJD2A-Tudor Domain | AlphaScreen JMJD2A-Tudor / H3K4me3 peptide binding | Potency, µM (doses to about 114 µM), without a hit: at the top dose activity change, negative = inhibition, actives largely listed as inhibitors | 4.4% of 390,000 active; further: on the % scale 0 is the no-effect control and ±100 the full control effect; nearly all actives have a fitted effect of over 50% in size
# BAZ2B inh: qHTS Assay for Inhibitors of BAZ2B; Bromodomain adjacent to zinc finger domain protein 2B (Homo sapiens), Q9UIF8; AlphaScreen BAZ2B-H3K14Ac peptide displacement; Potency, µM (doses to about 114 µM), for the others: top-dose activity change, negative = inhibition, usual class: inhibitors; 4.4% of 360,000 active; AID 504333, 2011; further: on the % scale 0 is the no-effect control and ±100 the full control effect; nearly all actives have a fitted effect of over 60% in size
#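 Protein-peptide AlphaScreen: BAZ2B 50 nM, b-H3K14Ac 50 nM, 1x PBS pH 7.4 + 0.01% Tween-20. Preincubation 30 min RT; cpd 30 min RT (top 110 uM); beads 20 min RT, light-protected.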
# G9a inh: qHTS Assay for Inhibitors of Histone Lysine Methyltransferase G9a. Histone-lysine N-methyltransferase EHMT2 (Homo sapiens), Q96KQ7. G9a H3K9 monomethylation, AlphaScreen, 2 h. Potency, µM (titrated, usually from 102 µM), for the others: top-dose activity, negative = inhibition, most hits filed as inhibitors. 8.8% of 350,000 active; further: on the % scale 0 is the no-effect control and ±100 the full control effect; nearly all actives have a fitted effect of over 75% in size
# Target sequence (Q96KQ7 913-1193 limits assumed): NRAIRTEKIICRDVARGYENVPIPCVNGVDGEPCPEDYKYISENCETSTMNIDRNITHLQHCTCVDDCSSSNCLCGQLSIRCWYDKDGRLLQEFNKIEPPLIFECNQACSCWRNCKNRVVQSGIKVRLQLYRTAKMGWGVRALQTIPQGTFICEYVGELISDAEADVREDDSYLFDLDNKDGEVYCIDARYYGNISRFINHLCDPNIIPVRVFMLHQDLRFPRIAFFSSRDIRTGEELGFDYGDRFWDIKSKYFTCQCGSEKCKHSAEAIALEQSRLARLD
#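 Chemiluminescent proximity detection of H3K9 monomethylation, read after 10 min bead incubation in the dark. Reaction: 20 nM G9a, 500 nM biotin-H3K9 peptide, 20 uM SAM cofactor, 2 h, room temperature, following 15 min enzyme-compound preincubation.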
# VDR inh: Inhibitors of the vitamin D receptor (VDR): qHTS | VDR-SRC2-3 peptide fluorescence polarization, 2 h | Potency, µM, for the others: max response, negative = inhibition, most hits filed as inhibitors | Vitamin D3 receptor (Homo sapiens), P11473 | 0.93% of 400,000 active; further: on the % scale 0 is the no-effect control and ±100 the full control effect
#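 FP read-out; VDR + SRC2-3 coactivator peptide; 23 nl compound by pintool; 2 h RT incubation; reagents held at 4 deg C, protected from light.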
# HP1b chromo inh: HTS for Inhibitors of HP1-beta Chromodomain Interactions with Methylated Histone Tails. Chromobox protein homolog 1 (Homo sapiens), P83916. AlphaScreen HP1-beta / biotin-H3K9me3 peptide binding. Potency, µM (doses to about 114 µM), for the others: at the top dose activity change, negative = inhibition, actives largely listed as inhibitors. 0.56% of 390,000 active. AID 540317, 2011; further: nearly all actives have a fitted effect of over 70% in size
# Target sequence (P83916 whole entry, looked up): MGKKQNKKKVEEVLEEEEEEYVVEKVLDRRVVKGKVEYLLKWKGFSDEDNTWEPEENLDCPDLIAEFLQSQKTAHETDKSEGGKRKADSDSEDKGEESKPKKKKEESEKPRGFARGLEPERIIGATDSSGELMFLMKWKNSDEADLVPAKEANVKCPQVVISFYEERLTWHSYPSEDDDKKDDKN
#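 AlphaScreen: HP1-beta (50 nM) preformed 30 min with biotin-H3(1-18)K9me3 peptide (50 nM) in PBS pH 7.4, 0.01% Tween-20. Compound added for 30 min at RT, then streptavidin donor/nickel chelate acceptor beads (10 ug/mL) for 30 min.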
# PLK1 PBD inh: qHTS for Inhibitors of PLK1-PDB (polo-like kinase 1 - polo-box domain): Primary Screen. Serine/threonine-protein kinase PLK1 (Homo sapiens), P53350. Plk1 PBD binding of FITC phosphopeptide, fluorescence polarization. Potency, µM, without a hit: max response, negative = inhibition, most hits filed as inhibitors. 2.8% of 360,000 active. AID 720504, 2013; further: series mostly up to about 57 µM; on the % scale 0 is the no-effect control and ±100 the full control effect; nearly all actives have a fitted effect of over 65% in size
# * marks the source's active call; other numbers are inactive results; ? = inconclusive; · = not tested or not shown; [ ] = dose if it differs, or a comment. This is a sample that favours compounds with a hit; in the whole collection about 11% have one here. The call rests on the fitted dose curve; in most records, active means well fitted curve in the direction sought with a large enough effect; inconclusive means small, poorly fitted or top-dose-only effect, or another doubt; inactive means no such curve, though single readings can be large; an effect the other way counts as inactive or inconclusive. Potency means the concentration at half of the fitted maximal effect.
SMILES,JMJD2A Tudor inh,BAZ2B inh,G9a inh,VDR inh,HP1b chromo inh,PLK1 PBD inh
NS(=O)(=O)c1ccc(NC(=O)COc2cccc3ccccc23)cc1,-10.9%,-7.3%,19.3%,2.9%,9.3%,-13.6%
CCCC(C)NC(=O)COc1ccc(S(=O)(=O)c2ccc(OCC(=O)NC(C)CCC)cc2)cc1 (stereo not given),-14.2%[57.1 µM],17.9%,5.1%[59 µM],-18.5%,56.0%,-7.7%
C/C=C\C=C/C(=O)Nc1cccc(C2=NOC3(C2)C[C@@H](C(N)=O)N(C(=O)CCCCC)C3)c1 (stereo not given in full),79.4µM*,-4.3%,5.2%[12.7 µM],?,?,?
COc1ccc(C(CCN2CCOCC2)c2c(OC)cc(OC)c3c(-c4ccccc4)cc(=O)oc23)cc1 (stereo not given),?,·,?,9.4%,-4.4%,-11.6%
O=C(NCc1ccc(OC(F)(F)F)cc1)C1CCC(=O)N(C2CC2)C1 (stereo not given),-11.0%,-6.5%,·,-2.3%,13.9%,-6.0%
CC(=O)NC(C)C(=O)OCC(=O)Nc1ccc(Br)cc1 (stereo not given),44.4%,-7.6%,1.7%,-6.8%,47.9%,0.9%
Cc1ccc(CNC(=O)c2ccccc2NC(=O)CSc2nnnn2C)cc1,-5.3%,4.3%,10.5%[59 µM],10.1%,24.5%,-13.4%
CCc1ccc(/C=C2\SC(=S)N(CCC(=O)NCCCN3CCOCC3)C2=O)cc1,?,35.5µM*,·,2.8%,-7.7%,-1.9%
COc1ccc(-c2nc3ccc(NC(C)=O)cc3c(=O)n2Cc2cccc(Cl)c2)cc1COc1ccc(NC(C)=O)cc1,79.4µM*,·,·,-11.7%,-4.9%,·
COc1ccc(N2CCN(C(CNS(=O)(=O)c3ccc(OC)c(C)c3)c3ccco3)CC2)cc1 (stereo not given),25.1µM*,25.1µM*,7.94µM*,-3.9%,?,·
COc1ccccc1Nc1cc2ccccc2c(=O)[nH]1,79.4µM*,·,·,·,·,·
Cc1ccc(N2C(=O)CC(Sc3ccccc3C(=O)O)C2=O)cc1C (stereo not given),-9.0%[11.4 µM],-32.0%,1.58µM*,8.5%,2.0%,?
OCCN1CCN(CC(O)COc2ccc(Cl)cc2)CC1 (stereo not given),-24.3%,?,50.1µM*,-4.2%,15.9%,1.2%
COc1cc(OC)c2c(c1)OC(=O)CC2c1ccccc1OC (stereo not given),·,·,5.8%,0.1%,·,·
COc1cccc([C@@H]2Oc3ccc(OC)cc3C(=O)[C@H]2OC(=O)NS(=O)(=O)c2ccc(C)cc2)c1,·,·,·,-0.1%,·,·
COc1cc2nc(N(C)C)nc(N)c2cc1OC,-18.2%,-17.2%,44.7µM*,14.5%,14.8%,-3.2%
CC1(C)Cc2c(sc3c2c(=N)n(Cc2ccco2)c(=O)n3Cc2ccccc2)CO1,-7.5%[11.4 µM],79.4µM*,?,-0.6%,-7.0%,?
O=C(NC(=S)Nc1ccc(N2CCCCC2)cc1)c1ccc2c(c1)OCCO2,?,10µM*,?,-18.5%,?,-0.8%
CCOC(=O)N1CCN(C(=O)CCC2CCCC2)CC1,0.7%,-14.0%,-1.9%,-15.0%,15.2%,2.1%
C#CCOCCOCCOCCNc1nc(N2CCN(C(=O)Cn3cc(CCCN=C(N)N)nn3)CC2)nc(N2CCN(C(=O)Cn3cc(CCCN=C(N)N)nn3)CC2)n1,·,?,25.1µM*,·,·,·
COc1cc(C2CC(=O)Oc3c(C(CCN4CCOCC4)c4ccc(N(C)C)cc4)c(OC)cc(OC)c32)cc(OC)c1OC (stereo not given),39.8µM*,44.7µM*,?,-15.9%,?,-6.5%
CN(CC1CCOCC1)C(=O)CC1C(=O)NCCN1Cc1cccc(C(F)(F)F)c1 (stereo not given),-6.2%,3.4%,2.7%[12.7 µM],8.0%,48.6%,-16.6%
NS(=O)(=O)c1ccc(CNC(=O)CCCSc2ccccc2)cc1,?,1.0%,-42.0%,-6.6%,-8.7%,29.9µM*
O=C1C(Nc2ccccc2)=C/C(=N/S(=O)(=O)c2cccs2)c2ccccc21,3.98µM*,2.82µM*,8.91µM*,-13.8%,11.2µM*,-24.4%
Cc1cccc(NC(=S)NNC(=O)c2csc3c2CCC(C)C3)c1 (stereo not given),?,-30.1%,-11.0%[12.7 µM],-7.4%,-16.4%,-18.0%
